The list is not random: actives were taken first. Their share in the collection is about 7.2%.
SNCA viab count – cell viability loss counter-screen. 0.12% of 150,000 active. Potency, µM (titrated, usually from 57.1 µM), for inactives: at the highest dose activity change, negative = cytotoxicity, usual class: cytotoxic. HEK-293-SNCA-luc viability, GF-AFC fluorescence, 24 h. AID 1671193;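 note: 0% = DMSO-treated cells and -100% = medium-only wells without cells; nearly all actives have a fitted effect of over 30% in size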
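Cytotoxicity counterscreen: after 24 h compound treatment of genome-edited SNCA-luciferase HEK-293 cells, live-cell protease substrate GF-AFC read by fluorescence after 30 min; activity scaled between DMSO (0%) and medium-only (-100%), curves Hill-fitted.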
SNCA expr inh – SNCA gene expression inhibition; AID 1671194; Potency, µM (titrated, usually from 57.2 µM), for inactives: at the top dose activity change, negative = inhibition, actives largely listed as inhibitors; HEK-293 SNCA-luciferase knock-in, luminescence, 24 h; 0.17% of 140,000 active;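 note: plate controls were DMSO cells for no effect and cell-free wells for full effect; nearly all actives have a fitted effect of over 45% in size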
FLuc inh – inhibitors of firefly (Photinus pyralis) luciferase; P08659; purified P. pyralis luciferase, luminescence, biochemical; Potency, µM (doses to about 115 µM), hits mostly inhibitors; 2.5% of 76,000 active; AID 1347043; note: % is set by controls: 0 for no effect and ±100 for the full control effect; nearly all actives have a fitted effect of over 65% in size
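Biochemical qHTS: compound (6-point titration) added to 10uM D-luciferin plus 10uM ATP in Tris acetate pH 7.5 buffer with Mg, Tween-20 and BSA, then purified enzyme at 10nM; light output imaged.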
HEK cytotox – HEK 293 cell cytotoxicity | Potency, µM (highest dose often 115 µM), without a hit: at the highest dose activity change, negative = cytotoxicity, hits mostly inhibitors | 6.6% of 94,000 active | HEK 293 viability, ATP luminescence (CellTiter-Glo), 48-72 h | AID 1345083; note: % is set by controls: 0 for no effect and ±100 for the full control effect; nearly all actives have a fitted effect of over 60% in size
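Viability of HEK 293 cells, plated at 250 cells/well, was judged by cellular ATP after compound treatment for 48 or 72 hr. Luminescence was imaged 10 min after CellTiter-Glo addition at room temperature.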
NPR1 antag – antagonists of human natriuretic peptide receptor Npr1; P16066; HEK293 hNpr1 GloSensor cGMP, ANP-stimulated luminescence; Potency, µM (series often up to 46.3 µM), for the others: at the top dose activity change, negative = inhibition, usual class: inhibitors; 1.6% of 76,000 active; AID 1347048; calls by dose curve; note: % is set by controls: 0 for no effect and ±100 for the full control effect; nearly all actives have a fitted effect of over 60% in size
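HEK293 cells stably expressing human Npr1 and cGMP GloSensor pGS-40F, loaded 2 h with 2% GloSensor reagent, given compound 30 min at room temperature. Luminescence read before and 20 min after 0.1 nM hNppA.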
NIH3T3 tox – cytotoxic compounds in NIH 3T3 cells. NIH 3T3 viability, CellTiter-Glo ATP luminescence, 48-72 h. Potency, µM (doses to about 96.7 µM), for inactives: at the highest dose activity change, negative = cytotoxicity, most hits filed as inhibitors. 4.3% of 94,000 active; note: % is set by controls: 0 for no effect and ±100 for the full control effect; nearly all actives have a fitted effect of over 55% in size
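NIH 3T3 cells at 400 cells/well received 23 nL of compound by pintool and were incubated 48 or 72 h at 37 °C. Viability was read as ATP-coupled CellTiter-Glo luminescence.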
NPR1 antag cnf – confirmation of human Npr1 natriuretic peptide receptor antagonists; shares compounds with NPR1 antag; HEK293 hNpr1 cGMP GloSensor luminescence, ANP-stimulated; Potency, µM (doses to about 57.6 µM), for inactives: at the highest dose activity change, negative = inhibition, actives largely listed as inhibitors; 76% of 1,400 active; calls by dose curve; note: nearly all actives have a fitted effect of over 70% in size
NPR2 antag – antagonizes human Npr2, subtype selectivity check; 67% of 1,400 active; AID 1347046; HEK293 hNpr2 GloSensor cGMP luminescence, CNP-stimulated; Potency, µM (highest dose often 57.6 µM), inactives show at the top dose activity change, negative = inhibition, most hits filed as inhibitors; shares compounds with NPR1 antag; calls by dose curve; note: nearly all actives have a fitted effect of over 70% in size
FLuc inh counter – counter-screen for Npr1 antagonists: firefly luciferase inhibitors; shares compounds with NPR1 antag; purified FLuc enzyme, luminescence, Km substrate; Potency, µM (titrated, usually from 57.6 µM), for inactives: at the top dose activity change, negative = inhibition, most hits filed as inhibitors; 0.7% of 1,400 active; note: series mostly up to about 58 µM; 0% is about no effect
GloSensor cGMP – reduces cGMP signal in GloSensor control cells; shares compounds with NPR1 antag; HEK293 GloSensor cGMP, SNP-stimulated, luminescence; Potency, µM (titrated, usually from 57.6 µM), for inactives: at the highest dose activity change, negative = inhibition, hits mostly inhibitors; 69% of 1,400 active; AID 1347051; calls by dose curve; note: % is set by controls: 0 for no effect and ±100 for the full control effect; nearly all actives have a fitted effect of over 70% in size
An asterisk follows results filed as active; i = inactive; u = inconclusive; x = no result given; [ ] = remark or other dose. Unless noted, calls come from the whole dose curve; as a rule, active = well fitted curve in the direction sought with a large enough effect; inconclusive = small, poorly fitted or top-dose-only effect, or another doubt; inactive = no such curve, though single readings can be large; an effect the other way counts as inactive or inconclusive. Potency is the fitted concentration of half-maximal effect.

SMILES | SNCA viab count | SNCA expr inh | FLuc inh | HEK cytotox | NPR1 antag | NIH3T3 tox | NPR1 antag cnf | NPR2 antag | FLuc inh counter | GloSensor cGMP
O=C(Cc1ccc(F)cc1)N1CCCC(C(=O)N2CCC(c3ccccc3)CC2)C1 (configuration not stated) | -3% | -13% | x | u | x | u | x | x | x | x
Cc1cn2nc(C(=O)NCc3ccccc3Cl)cc2c(=O)[nH]1 | 10% | 62% | u | -7% | 19% | -12% | x | x | x | x
CCn1cc(CNC(=O)c2ccc(OC3CCN(S(=O)(=O)N(C)C)CC3)cc2)cn1 | -5% | -22% | i | u | 13µM* | -29% | 19µM* | 19µM* | -3% | 11µM*
O=C1c2cnc(-c3ccccc3OCc3ccccc3)nc2OCCN1CC1CC1 | -17%[87.6 µM] | 15%[87.6 µM] | u | u | -1%[70.6 µM] | -17%[138 µM] | x | x | x | x
CC(=O)N1CCC(C(=O)N[C@H]2CCN3C(=O)N(c4ccc(Cl)cc4)C(=O)[C@@H]3C2)CC1 | 1%[87.6 µM] | u | i | -11%[172 µM] | 4%[70.6 µM] | -19%[138 µM] | x | x | x | x
CC(C)CNC(=O)CN1CCOc2c(O)cc(-c3cccc(Cl)c3)cc2C1 | 3% | -3% | i | u | -21% | u | x | x | x | x
CC(C)c1noc(CC2CCN(C(=O)c3ccc(F)cc3)CC2)n1 | 2% | u | i | u | u | -34% | u | u | -1% | u
O=C(Cn1cccc1-c1nc(-c2ccc(F)cc2)no1)NC1CCCCC1 | 2% | u | i | 19% | 5% | i | x | x | x | x
O=C(c1cc(F)ccc1Cl)N1CCC(Cc2nc(-c3ccc(F)cc3)no2)CC1 | -1% | -10% | i | u | 7.1µM* | u | 9.7µM* | 11µM* | 0% | 8.6µM*
O=C(N[C@H]1CO[C@H]2[C@@H]1OC[C@@H]2n1nnnc1Oc1ccccc1)c1ccc(C(F)(F)F)cc1 | -18% | u | i | u | 10µM* | u | 11µM* | 12µM* | -1% | 9.7µM*
O=C(NCCc1ccc(Cl)cc1)c1nc2cccnc2n(C2CC2)c1=O | 2% | 11% | x | -26% | x | -28% | x | x | x | x
CCC(C(=O)NC1CCN(c2cc(-c3ccc(OC)cc3)[nH]n2)CC1)c1ccccc1 (configuration not stated) | -8% | -26% | i | u | -3% | u | x | x | x | x
O=C(COc1ccc(Cl)cc1)N1CCC(Cc2nc(-c3ccccc3)no2)CC1 | 2% | 14% | i | 40µM* | 14µM* | u | 12µM* | 14µM* | -2% | 12µM*
CCCc1ccc(S(=O)(=O)N(C)CC2CCOCC2)cc1 | 4% | -21% | i | u | u | u | 24µM* | u | 3% | 19µM*
O=C(CCn1cc(Cl)cn1)N1CCOC(c2ccc(Cl)cc2)C1 (configuration not stated) | 4% | 14% | i | 79µM* | u | -6% | u | u | 4% | 0%
COc1cc(CN2C[C@@H]3C(=O)N(CCCN4CCCC4=O)C(=O)[C@@H]3C2)cc(OC)c1 | 2% | 25% | i | 1% | -4% | -16% | x | x | x | x
CCC(C)NC(=O)C1COC2(CCC(C)CC2)N1C(=O)c1cccc(F)c1 (configuration not stated) | -3% | 26% | i | u | 6% | -15% | x | x | x | x
O=C(NCCCc1ccccc1)C1CCN(Cc2ccccc2-c2cccnc2)CC1 | -3% | 5% | x | u | x | u | x | x | x | x
Cc1ccccc1NC(=O)N1c2ccccc2CC1c1noc(C2CCOCC2)n1 (configuration not stated) | -7% | 64% | i | -13% | 1% | -19% | x | x | x | x
COCc1cc(=O)n(CC(=O)Nc2cccc(SC)c2)c(N2CCOCC2)n1 | -13% | -13% | i | u | -5% | -14% | x | x | x | x
Cc1ccccc1-c1cnc2[nH]cc(CC(=O)NCc3cccnc3)c2c1 | 0%[87.6 µM] | -15%[87.6 µM] | i | 79µM* | 32µM* | u | 31µM* | 28µM* | 2%[86.2 µM] | 25µM*
CCNC(=O)Cc1c[nH]c2ncc(-c3ccccc3C)cc12 | -13%[87.6 µM] | 19%[87.6 µM] | i | u | 18µM* | u | 31µM* | 31µM* | 1%[86.2 µM] | 28µM*
COc1ccc(-c2ccc(C(=O)NCc3ccc(C(F)(F)F)cc3)cc2)nn1 | x | x | x | -1% | x | -17% | x | x | x | x
COC(=O)c1cccc(NC(=S)N[C@@H]2C=C[C@@H](c3c(C)nn(-c4ccc(F)cc4)c3C)C2)c1 | u | -20% | i | 32µM* | u | u | 22µM* | u | -23% | 22µM*
Cc1nc(NCc2ccc(N3CCCC3=O)cc2)cc(C2CC(O)C2)n1 (configuration not stated) | 1% | -29% | i | -7% | 7% | -5% | x | x | x | x
O=C(c1ccccn1)N1CCC(c2cc(-c3ccccc3)n[nH]2)CC1 | 1% | -10% | i | u | 1% | -17% | x | x | x | x
COc1ccc(CN2C(=O)[C@@H]3C[C@@H](CN3C3CCC3)Oc3ccccc32)cc1 | u | -21%[87.6 µM] | i | u | u | 32µM* | -27%[86.2 µM] | u | -19%[86.2 µM] | 0%[86.2 µM]
COc1ccc(CNC(=O)N2CC3CC(C2)[C@H]2CCCC(=O)N2C3)cc1 (some centres not stated) | 2% | 4% | i | -2% | 1% | i | x | x | x | x
OC1CC(c2cc(NCCOCc3ccc(Cl)cc3)ncn2)C1 (configuration not stated) | 7% | -1% | i | u | 11µM* | u | 22µM* | u | -3% | 22µM*
COCc1nc(-c2ccc(OC3CCN(C(=O)c4nn(C)c5ccccc45)C3)cc2)no1 (configuration not stated) | -15% | u | i | u | 11µM* | u | 19µM* | 19µM* | 0% | 19µM*

From PubChem BioAssay
